From PubChem
NR3A LBD binder – modulates the human NR3A ligand-binding domain. Tm shift relative to glycine control, % at 25 µM. hit rate 2.5% among 340,000. NR3A LBD differential scanning fluorimetry, Tm shift; 0% = protein alone, 100% = glycine-bound protein. AID 1259313;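 active means melting temperature shift of at least 10% of the positive control shift, at one fixed dose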
Beta apoptosis – blocks beta cell apoptosis. INS-1E cytokine-induced death, ATP luminescence, 48 h; percent of positive-control rescue, neutral wells zero. protection from apoptosis, % (concentration not given with the values). hit rate 0.8% among 300,000. AID 435005;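 active means Every replicate reaches about 75%, or at least half do and their mean reaches it too, limit read from the data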;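 further: 0% = cytokine-treated negative control wells and 100% = positive control rescue; higher means more ATP so stronger rescue from cytokine killing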
Gli-Sufu antag – antagonists of Gli-Sufu signaling. AID 588413. Sufu-KO-LIGHT fibroblasts, Gli luciferase reporter luminescence. inhibition, % at 5 µM. hit rate 0.74% among 340,000;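 active means inhibition above about 55%, limit read from the data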;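 further: 0% = DMSO-treated cells and 100% = wells with medium but no cells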
CSC inhib – blocks cancer stem cells; cancer stem cell-like cells viability, luminescence; inhibition, % at 7.5 µM; hit rate 1.1% among 300,000; AID 2717; in the data active means inhibition above about 75%; tested in HMLE shEcad cells
Mdm2-MdmX inh – inhibitors of human Mdm2/MdmX interaction; inhibition, % at 8 µM; SaOS-2 split-luciferase Mdm2/MdmX complementation, luminescence; hit rate 3% among 330,000; O15151+Q00987;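 active means inhibition of at least 50% at 8 µM in the primary screen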
MPTP block – inhibitors of mitochondrial permeability transition pore; isolated mouse mitochondria, Ca2+ swelling absorbance, 30 min; inhibition, % at 10 µM; hit rate 1.4% among 360,000; AID 602449;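 active means inhibition of 50% or more, scaled per plate between neutral and stimulator controls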;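 further: 0% = DMSO wells given calcium and 100% = 1 mM EGTA wells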
MPTP counter – membrane potential counter-screen of mitochondrial pore inhibitors. inhibition, % at 10 µM. isolated mitochondria, Rhodamine 123 fluorescence. hit rate 78% among 5,000. AID 624504. shares compounds with MPTP block; in the data active means inhibition above about 22%;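 further: 0% = DMSO vehicle and 100% = positive control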
The depositor's hits bear a star. This is a sample that favours compounds with a hit; in the whole collection about 6.6% have one here.

For CC[C@]12c3[nH]c4cc(-c5ccco5)ccc4c3CCN1C(=O)[C@@H](CC(=O)NCc1ccc(OC)c(OC)c1)C[C@@H]2C(=O)N1CCN(C(=O)c2ccco2)CC1 the results were NR3A LBD binder 0, Gli-Sufu antag 9, Mdm2-MdmX inh 33 and MPTP block 2.
For CC(=O)C1=C(O)CC(c2ccccc2)CC1=NCCc1c(C)[nH]c2ccc(C)cc12 (stereo not drawn) the results were NR3A LBD binder 3, Beta apoptosis 4, Gli-Sufu antag 6, CSC inhib 13, Mdm2-MdmX inh -13 and MPTP block 0.
Screening CCC(=O)NC(C)C(c1cccs1)N1CCN(c2ccccc2)CC1 (stereo not drawn) returned NR3A LBD binder -5, Gli-Sufu antag 8, Mdm2-MdmX inh -14 and MPTP block 1.
FC(F)(F)c1ccc(NC(=S)NC2CCCCC2)cc1 was read as NR3A LBD binder 1, Beta apoptosis 12, Gli-Sufu antag -19, CSC inhib 35, Mdm2-MdmX inh 12, MPTP block 99* and MPTP counter 78*.
`CC(C)Cc1csc(NC(=O)c2ccc(F)cc2)c1C(=O)O` gave NR3A LBD binder -2, Beta apoptosis -6, Gli-Sufu antag 3, CSC inhib 121*, Mdm2-MdmX inh 7, MPTP block 53* and MPTP counter 71*.
Screening CC(C)(C)C(=O)NC(NC(=S)Nc1sc2c(c1C#N)CCCC2)C(Cl)(Cl)Cl (stereo not drawn) returned NR3A LBD binder 16*, Beta apoptosis 5, Gli-Sufu antag 14, Mdm2-MdmX inh 39, MPTP block 94* and MPTP counter 53*.
Screening O=NN(CCc1ccncc1)c1ccc(OCc2ccccc2)cc1 returned NR3A LBD binder 2, Beta apoptosis 99*, Gli-Sufu antag 48, CSC inhib 18, Mdm2-MdmX inh 17, MPTP block 93* and MPTP counter 89*.
Screening Cc1cc(NCc2ccccn2)n2ncc(-c3ccc(Cl)cc3)c2n1 returned NR3A LBD binder 4, Beta apoptosis 60, Gli-Sufu antag -83, CSC inhib 59, Mdm2-MdmX inh 49 and MPTP block -2.
COc1ccc(C(=O)NCc2ccncc2)cc1S(=O)(=O)N1CCOCC1 was read as NR3A LBD binder -2, Beta apoptosis -1, Gli-Sufu antag 9, CSC inhib 5, Mdm2-MdmX inh -5 and MPTP block -2.
`CCOC(=O)CCSc1nc(C)c2cc(OC)ccc2n1` gave NR3A LBD binder -1, Beta apoptosis -8, Gli-Sufu antag 0, CSC inhib -1, Mdm2-MdmX inh 4 and MPTP block 1.
`O=C(COc1ccc(-c2ccccc2)cc1)Nc1cccnc1` gave NR3A LBD binder -6, Beta apoptosis -4, Gli-Sufu antag 3, CSC inhib 9, Mdm2-MdmX inh -5, MPTP block 87* and MPTP counter 102*.
For O=C(NN1C(=O)c2cc(Br)ccc2NC1c1cc(Br)cc(Br)c1O)c1ccncc1 (stereo not drawn) the results were NR3A LBD binder 0, Beta apoptosis -12, Gli-Sufu antag 6, CSC inhib 32, Mdm2-MdmX inh 4, MPTP block 88* and MPTP counter 52*.
For COc1cccc(/C=N/NC(=S)NC2CC3CC2C2C=CCC32)c1O (stereo not drawn) the results were NR3A LBD binder -5, Beta apoptosis 2, Gli-Sufu antag -4, CSC inhib 0, Mdm2-MdmX inh 32 and MPTP block 18.
Screening O=C(NNC(=O)c1cccc2ccccc12)c1cccc(Br)c1 returned NR3A LBD binder 4, Gli-Sufu antag -1 and MPTP block -1.
`CN(Cc1ccccc1)Cc1c(O)ccc2ccccc12` gave NR3A LBD binder 2, Beta apoptosis -7, Gli-Sufu antag -9, CSC inhib -10, Mdm2-MdmX inh 13 and MPTP block 0.
`COC(=O)c1ccccc1NC(=O)c1cn(-c2ccc(C)c(C)c2)c(=O)c2ccccc12` gave NR3A LBD binder -2, Beta apoptosis 9, Gli-Sufu antag 8, CSC inhib 23, Mdm2-MdmX inh 32 and MPTP block 2.
Screening O=c1c(Cc2ccccc2)c(O)c2cccc3c4c(n1c23)CCCC4 returned NR3A LBD binder 1, Beta apoptosis 2, Gli-Sufu antag -9, CSC inhib 52, Mdm2-MdmX inh 7, MPTP block 66* and MPTP counter 80*.
Screening CCCC(=O)NC(=S)Nc1ccc(N2CCN(C(=O)c3cccs3)CC2)cc1 returned NR3A LBD binder -9, Beta apoptosis 16, Gli-Sufu antag 22, CSC inhib -16, Mdm2-MdmX inh 28 and MPTP block 23.
For CN1C(=O)c2cccc(NCCCCCCN3C(=O)c4ccccc4C3=O)c2C1=O the results were NR3A LBD binder 0, Beta apoptosis 14, Gli-Sufu antag 24, CSC inhib 9, Mdm2-MdmX inh 20, MPTP block 108* and MPTP counter 94*.
`CSC1=NSC2=NC(=O)/C(=C/c3coc4ccccc4c3=O)C(=N)N12` gave NR3A LBD binder 11*, Beta apoptosis -5, Gli-Sufu antag -4, CSC inhib -3, MPTP block 95* and MPTP counter 80*.
CCOc1cc(CNCCc2ccc(S(N)(=O)=O)cc2)ccc1OCc1ccccc1 was read as NR3A LBD binder 1, Beta apoptosis 34, Gli-Sufu antag 46, CSC inhib 3, MPTP block 105* and MPTP counter 41*.
For CCOC(=O)c1ccc(-c2c(C(=O)OCC)oc3cc(O)c(CC)cc3c2=O)o1 the results were NR3A LBD binder -2, Beta apoptosis 1, Gli-Sufu antag -3, CSC inhib -7, Mdm2-MdmX inh 0, MPTP block 82* and MPTP counter 86*.
O=C(Cn1cnc2c(OCc3ccccc3)ncnc21)NCCCc1ccccc1 was read as NR3A LBD binder 0, Beta apoptosis 0, Gli-Sufu antag 21, Mdm2-MdmX inh 12 and MPTP block 1.
Screening CCC(=O)Nc1cc(SCCO)cc([N+](=O)[O-])c1 returned NR3A LBD binder 1, Beta apoptosis -4, Gli-Sufu antag -11, CSC inhib -8, Mdm2-MdmX inh -17 and MPTP block -3.
For Cc1cc(NNC(=O)c2cccc(C(F)(F)F)c2)nc2c1c(C)nn2C the results were NR3A LBD binder 1, Beta apoptosis 44, Gli-Sufu antag 25, CSC inhib 3, Mdm2-MdmX inh 0, MPTP block 86* and MPTP counter 41*.
Screening FC(F)(F)c1cccc(NC(=S)NNC(=S)NCc2ccccc2)c1 returned NR3A LBD binder 9, Beta apoptosis -2, CSC inhib 57, Mdm2-MdmX inh 18, MPTP block 79* and MPTP counter 72*.
